Laboratory results: PubChem BioAssay AID1159580 (chemical genetic matrix, 2015)
Where “and” joins values, the source holds several entries; their conditions need not be identical. Equal entries are not always repeated. Among all 5,500 compounds or so, about 2,000 (36%) were called active. About 18% were inconclusive and are not listed. No stated cut-off is given here; in the data, active means normalized growth mostly below about 0.91 (no sharp cut-off); inconclusive means no clear call, values can overlap the other calls; inactive means mostly above about 0.92. This is one part of the list.

Assay: chemical genetic growth profiling, strain panel (AID 1159580);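 further: tested at 20 µM; growth read once vehicle control cultures reached saturation at 30 °C; 1 = growth at the plate median or of vehicle wells; lower values mean less growth of the strain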
Details: growth OD
[1] = S. cerevisiae deletion strains, locus YAL040C, strain CLN3, active compounds read low
[2] = S. cerevisiae deletion strains, locus YER002W, strain NOP16, active compounds read low
[3] = S. cerevisiae deletion strains, locus YGR078C, strain PAC10, active compounds read low
[4] = S. cerevisiae deletion strains, locus YNL175C, strain NOP13, active compounds read low
[5] = S. cerevisiae deletion strains, locus YNL197C, strain WHI3, active compounds read low
[6] = S. cerevisiae deletion strains, locus YNL224C, strain SQS1, active compounds read low
[7] = S. cerevisiae deletion strains, locus YNL322C, strain KRE1, active compounds read low
[8] = S. cerevisiae deletion strains, locus YOR083W, strain WHI5 (second series), active compounds read low
[9] = S. cerevisiae deletion strains, locus YPL241C, strain CIN2, active compounds read low

Measured: normalized growth

CC(=O)NCCc1c[nH]c2ccc(O)cc12
inactive: [1] 1 | S. cerevisiae deletion strains, locus YBR021W, strain FUR4, active compounds read low 1.03 | S. cerevisiae deletion strains, locus YBR229C, strain ROT2, active compounds read low 0.96 | S. cerevisiae deletion strains, locus YCL029C, strain bik1, active compounds read low 0.98 | S. cerevisiae deletion strains, locus YDL035C, strain GPR1, active compounds read low 1.01 | S. cerevisiae deletion strains, locus YDL074C, strain BRE1, active compounds read low 0.953 | S. cerevisiae deletion strains, locus YDL101C, strain DUN1, active compounds read low 0.977 | S. cerevisiae deletion strains, locus YDL134C, strain PPH21, active compounds read low 0.993 | S. cerevisiae deletion strains, locus YDL185W, strain tfp1, active compounds read low 0.983 | S. cerevisiae deletion strains, locus YDL192W, strain arf1, active compounds read low 0.982 | S. cerevisiae deletion strains, locus YDR101C, strain arx1, active compounds read low 0.929 | S. cerevisiae deletion strains, locus YDR150W, strain NUM1, active compounds read low 1.01 | S. cerevisiae deletion strains, locus YDR162C, strain NBP2, active compounds read low 0.999 | S. cerevisiae deletion strains, locus YDR318W, strain mcm21, active compounds read low 0.992 | S. cerevisiae deletion strains, locus YDR388W, active compounds read low 0.991 | S. cerevisiae deletion strains, locus YDR502C, strain sam2, active compounds read low 0.985 | S. cerevisiae deletion strains, locus YEL061C, strain CIN8, active compounds read low 0.984 | [2] 0.993 | S. cerevisiae deletion strains, locus YER110C, active compounds read low 0.986 | S. cerevisiae deletion strains, locus YER155C, strain BEM2, active compounds read low 0.998 | S. cerevisiae deletion strains, locus YER167W, strain BCK2, active compounds read low 0.992 | S. cerevisiae deletion strains, locus YGL078C, strain dbp3, active compounds read low 0.999 | S. cerevisiae deletion strains, locus YGL086W, strain mad1, active compounds read low 0.962 | S. cerevisiae deletion strains, locus YGL248W, strain PDE1, active compounds read low 0.98 | [3] 1.01 | S. cerevisiae deletion strains, locus YGR135W, strain pre9, active compounds read low 1.06 | S. cerevisiae deletion strains, locus YGR252W, strain gcn5, active compounds read low 1.05 | S. cerevisiae deletion strains, locus YHR030C, strain SLT2, active compounds read low 0.997 | S. cerevisiae deletion strains, locus YHR079C, strain IRE1 (second series), active compounds read low 0.992 | S. cerevisiae deletion strains, locus YHR094C, strain hxt1, active compounds read low 0.991 | S. cerevisiae deletion strains, locus YHR129C, strain ARP1, active compounds read low 0.993 | S. cerevisiae deletion strains, locus YHR200W, strain rpn10, active compounds read low 0.989 | S. cerevisiae deletion strains, locus YIL066C, strain RNR3, active compounds read low 0.956 | S. cerevisiae deletion strains, locus YIL073C, strain SPO22, active compounds read low 0.989 | S. cerevisiae deletion strains, locus YIL125W, strain kgd1, active compounds read low 0.988 | S. cerevisiae deletion strains, locus YIR030C, strain dcg1, active compounds read low 0.997 | S. cerevisiae deletion strains, locus YJL095W, strain BCK1, active compounds read low 0.982 | S. cerevisiae deletion strains, locus YJL134W, strain LCB3, active compounds read low 0.992 | S. cerevisiae deletion strains, locus YJL168C, strain set2, active compounds read low 0.995 | S. cerevisiae deletion strains, locus YJL187C, strain SWE1 (second series), active compounds read low 0.95 | S. cerevisiae deletion strains, locus YJR043C, strain POL32, active compounds read low 0.99 | S. cerevisiae deletion strains, locus YKL009W, strain mrt4, active compounds read low 0.978 | S. cerevisiae deletion strains, locus YKL068W, active compounds read low 0.986 | S. cerevisiae deletion strains, locus YKL085W, strain MDH1 (second series), active compounds read low 0.982 | S. cerevisiae deletion strains, locus YKL085W, strain MDH1, active compounds read low 0.982 | S. cerevisiae deletion strains, locus YKL190W, strain CNB1, active compounds read low 0.993 | S. cerevisiae deletion strains, locus YKR001C, strain vps1, active compounds read low 0.978 | S. cerevisiae deletion strains, locus YLR039C, strain RIC1, active compounds read low 0.95 | S. cerevisiae deletion strains, locus YLR058C, strain SHM2, active compounds read low 0.982 | S. cerevisiae deletion strains, locus YLR102C, strain apc9, active compounds read low 0.999 | S. cerevisiae deletion strains, locus YLR262C, strain YPT6, active compounds read low 0.967 | S. cerevisiae deletion strains, locus YLR268W, strain sec22, active compounds read low 0.983 | S. cerevisiae deletion strains, locus YLR330W, strain CHS5, active compounds read low 0.989 | S. cerevisiae deletion strains, locus YLR342W, strain FKS1 (second series), active compounds read low 1.07 | S. cerevisiae deletion strains, locus YLR371W, strain rom2, active compounds read low 1.02 | S. cerevisiae deletion strains, locus YLR418C, strain cdc73, active compounds read low 1.05 | S. cerevisiae deletion strains, locus YML016C, strain PPZ1, active compounds read low 0.992 | S. cerevisiae deletion strains, locus YML032C, strain rad52, active compounds read low 0.978 | S. cerevisiae deletion strains, locus YML124C, strain tub3, active compounds read low 0.995 | S. cerevisiae deletion strains, locus YMR078C, strain ctf18, active compounds read low 0.99 | S. cerevisiae deletion strains, locus YMR223W, strain ubp8, active compounds read low 1.03 | S. cerevisiae deletion strains, locus YMR263W, strain SAP30, active compounds read low 1 and 0.976 | S. cerevisiae deletion strains, locus YMR307W, strain GAS1, active compounds read low 1.05 | S. cerevisiae deletion strains, locus YNL067W, strain RPL9B, active compounds read low 0.959 | S. cerevisiae deletion strains, locus YNL128W, strain TEP1, active compounds read low 1.01 | [4] 1.01 | [5] 1.01 | [6] 1.02 | S. cerevisiae deletion strains, locus YNL233W, strain BNI4, active compounds read low 0.966 | S. cerevisiae deletion strains, locus YNL250W, strain rad50, active compounds read low 0.967 | S. cerevisiae deletion strains, locus YNL271C, strain bni1, active compounds read low 0.982 | S. cerevisiae deletion strains, locus YNL298W, strain CLA4, active compounds read low 1 | S. cerevisiae deletion strains, locus YNL307C, strain MCK1, active compounds read low 0.987 | [7] 1.02 and 0.994 | S. cerevisiae deletion strains, locus YNR052C, strain pop2, active compounds read low 0.996 | S. cerevisiae deletion strains, locus YOL006C, strain TOP1, active compounds read low 0.933 | S. cerevisiae deletion strains, locus YOL012C, strain htz1 1.04 | S. cerevisiae deletion strains, locus YOL147C, strain pex11, active compounds read low 0.993 | S. cerevisiae deletion strains, locus YOR061W, strain CKA2, active compounds read low 0.963 | S. cerevisiae deletion strains, locus YOR069W, strain VPS5, active compounds read low 0.997 | [8] 1.01 | S. cerevisiae deletion strains, locus YOR136W, strain idh2, active compounds read low 0.989 | S. cerevisiae deletion strains, locus YOR144C, strain elg1, active compounds read low 0.994 | S. cerevisiae deletion strains, locus YOR184W, strain ser1, active compounds read low 1 | S. cerevisiae deletion strains, locus YOR316C, strain cot1, active compounds read low 0.986 | [9] 1.01 and 0.993 | S. cerevisiae deletion strains, locus YPR119W, strain clb2, active compounds read low 0.988 | S. cerevisiae deletion strains, locus YPR141C, strain kar3, active compounds read low 0.981 | S. cerevisiae deletion strains, locus YPR163C, strain tif3, active compounds read low 0.986 | S. cerevisiae deletion strains, locus YPR167C, strain met16, active compounds read low 0.992 | S. cerevisiae deletion strains, strain wtn01, active compounds read low 1 | S. cerevisiae strains, strain wild type, active compounds read low 0.987

CCCCS(=N)(=O)CC[C@H](N)C(=O)O (some centres not stated)
inactive: [1] 0.986 | S. cerevisiae deletion strains, locus YDR363W, strain ESC2, active compounds read low 0.99 | [2] 1.01 | [3] 0.995 | [4] 0.984 | [5] 0.991 | [6] 0.983 | [7] 0.994 | [8] 0.977 | [9] 1
